Thermal melting temperature data for 16 sequences are collected here from the supplement of paper PMC7726561.

In all, about 1,400 sequences were measured (“thermal melting temperature (Tm) of peptide-HLA complex”: median about 60, lowest 2% from about 45 on). The full list was thinned out, with the lowest values kept by preference.
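Note: lysates heated 10 min at 37–73 °C, complexes pulled down with pan-HLA I antibody, peptide signal by DIA-MS relative to 37 °C, Tm where half the complex is unfolded.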

This test addresses HLA-B*07:02. The test is described as follows: thermal melting temperature (Tm) of peptide-HLA complex; higher = more thermostable pHLA complex. Particulars: C1R-B*07:02.
As for RPHAFQVIL, the thermal melting temperature amounted to 60.2 °C.
Regarding HPRKGFPGSL, the thermal melting temperature stood at 45 °C.
To QPRNLLLAL belongs 61.2 °C; to LPNGRDTPAL, 59.2 °C.
TPNDRFILL had a thermal melting temperature of 60.4 °C.
To LPSKEHVDVI belongs 44.8 °C; to SPRPALPALL, 60.2 °C; to APILRARLLPL, 47.3 °C.
Sequence HPAGPRTVF displayed a thermal melting temperature of 59.1 °C.
KPINVRVTTM yielded a thermal melting temperature of 56 °C.
To LPGISREAL belongs 41.3 °C; to LPRTVTQLV, 45.6 °C.
As to AALPFVRQAGL, the thermal melting temperature came out at 42.3 °C.
Consider QPRSPGPDYSL, for which the thermal melting temperature is 57.7 °C.
With NPKNPGLWL, the thermal melting temperature was determined as 61 °C.
As for RPADSMLNVL, the thermal melting temperature amounted to 62 °C.
